Molecules are shown by their SMILES. Entries with a potency or affinity are not part of this list. Inconclusive results are not listed. A number with no mark means an inactive call. How the calls were made is not given here.

A short description of the assay: non-specific cell cytotoxicity, dose response, cytotoxicity control for PAX8 inhibitor project, plate reader, dry powder samples (AID 743021). Particulars: cell line, non-specific cytotoxicity counter-screen; series mostly up to 35 µM; activity change, negative = cytotoxicity: at the top concentration. On the technique in general: Counterscreens check selectivity or assay interference.
With `C=CCC[C@@H](Cc1ccc(F)cc1)C(=O)OC[C@@H](Cc1c[nH]c2ccccc12)NC(=O)[C@H](CC=C)CC(=O)N(CCO)Cc1ccccc1`, the “activity change, negative = cytotoxicity” value was -5.52%.

As for `O=C(COC(=O)c1ccco1)Nc1cccc(S(=O)(=O)N2CCOCC2)c1`, the “activity change, negative = cytotoxicity” value is -1.07%.

On to `COc1ccc(OC)c2sc(N(CCCN(C)C)C(=O)CCS(=O)(=O)c3ccccc3)nc12`, for which the “activity change, negative = cytotoxicity” value was 7.78%.

On to `COc1cc(NC(=O)c2ccc([N+](=O)[O-])o2)ccc1NC(=O)c1ccco1`, for which the “activity change, negative = cytotoxicity” value is -29.8%.
